# In PubChem BioAssay (EPA / NIEHS):
# Records with an inconclusive call do not appear. The source made the active and inactive calls. Rule for the calls: active = hit-call score of the fitted dose curve at least 0.9, where 1 is the maximum; inconclusive = response in the unintended direction; inactive = score below 0.9.
# Legend:
# [1] = molecular target: D(1A) dopamine receptor (Homo sapiens) (UniProt P21728); test: NVS_GPCR_hDRD1: NovaScreen (NVS) G Protein-Coupled Receptor Assay for human Dopamine Receptor D1 (DRD1) (AID 2283269)
# Outline: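 Radioligand displacement binding on membranes/protein extracted from HEK293 expressing human D1, cell-free; read 1 h after dosing by filter-based scintillation counting. Primary screen in duplicate at 25 uM, actives followed up in concentration series; signal loss versus DMSO baseline.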
# [2] = molecular target: Muscarinic acetylcholine receptor M2 (Homo sapiens) (UniProt P08172); test: NVS_GPCR_hM2: NovaScreen (NVS) G Protein-Coupled Receptor Assay for human Muscarinic, M2 Receptor (AID 2283273)
# Outline: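 Radioligand competition binding, cell-free, receptor from CHO; 1 h incubation; scintillation detection. Primary testing at 25 uM in duplicate.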
# [3] = molecular target: human Histamine 1 Receptor (H1), HRH1 (gene 3269) (UniProt P35367); test: NVS_GPCR_hH1: NovaScreen (NVS) G Protein-Coupled Receptor Assay for human Histamine 1 Receptor (H1) (AID 2283268)
# Outline: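 Filter-based scintillation detection of radioligand binding to human H1, 1 h incubation; chemicals screened in duplicate at 25 uM, then concentration-response; signal loss relative to DMSO taken as activity.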
# [4] = molecular target: Muscarinic acetylcholine receptor M1 (Homo sapiens) (UniProt P11229); test: NVS_GPCR_hM1: NovaScreen (NVS) G Protein-Coupled Receptor Assay for human Muscarinic, M1 Receptor (AID 2283270)
# Outline: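 Actives from a duplicate 25 uM single-point screen were retested in concentration series. Binding measured as displacement of a radioligand from CHO-derived receptor preparation, 1 h incubation, filtration and scintillation counting, analysed as signal loss against DMSO.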
# [5] = molecular target: human Muscarinic, M4 Receptor, CHRM4 (gene 1132) (UniProt P08173); test: NVS_GPCR_hM4: NovaScreen (NVS) G Protein-Coupled Receptor Assay for human Muscarinic, M4 Receptor (AID 2283274)
# Outline: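 Filter-based scintillation counting of radioligand bound to CHO-expressed human M4 preparations after 1 h; loss of signal fitted versus DMSO. Initial duplicate testing at 25 uM, concentration-response follow-up for actives.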
# [6] = molecular target: human Leukotriene B4 Receptor 1 (LTB4-BLT1), LTB4R (gene 1241) (UniProt Q15722); test: NVS_GPCR_hLTB4_BLT1: NovaScreen (NVS) G Protein-Coupled Receptor Assay for human Leukotriene B4 Receptor 1 (LTB4-BLT1) (AID 2283271)
# Outline: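 Cell-free human neutrophil receptor preparation, 1 h exposure, radioligand binding read by filter scintillation counting. Single 25 uM duplicate screen, then concentration series topping at 50 uM; binding loss scored against DMSO baseline.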
# [7] = molecular target: Muscarinic acetylcholine receptor M3 (Homo sapiens) (UniProt P20309); test: NVS_GPCR_hM3: NovaScreen (NVS) G Protein-Coupled Receptor Assay for human Muscarinic, M3 Receptor (AID 2283272)
# Procedure: NVS_GPCR_hM3 is a biochemical, single-readout assay that uses extracted gene-proteins from CHO in a cell-free assay. Measurements were taken 1 hour after chemical dosing in a 96-well plate.NVS_GPCR_hM3 is one of one assay component(s) measured or calculated from the NVS_GPCR_hM3 assay. It is designed to make measurements of radioligand binding, a form of binding reporter, as detected with scintillation counting signals by Filter-based radiodetection technology.Data from the assay component NVS_GPCR_hM3 was analyzed into 1 assay endpoint. This assay endpoint, NVS_GPCR_hM3, was analyzed in the positive analysis fitting direction relative to DMSO as the negative control and baseline of activity. Using a type of binding reporter, loss-of-signal activity can be used to understand changes in the binding as they relate to the gene CHRM3. Furthermore, this assay endpoint can be referred to as a primary readout, because the performed assay has only produced 1 assay endpoint. To generalize the intended target to other relatable targets, this assay endpoint is annotated to the gpcr intended target family, where the subfamily is rhodopsin-like receptor.
# Binding assays used specific radioligands (tritiated, iodinated) with non-radioactive competitive displacement ligands in agonist or antagonist protocols (as indicated) and various reference compounds and inhibitors to titrate specific binding to receptors and transporters. Most enzyme assays (CYPs, kinases, phosphatases, proteases, HDACs) used recombinant protein and specific substrates (fluorescence mostly, some colorimetric and radioactive) and inhibitors, followed by a biochemical separation of substrate and product. All assays for the biochemical HTS were initially run in duplicate at a single concentration (10 uM for CYP450 assays and 25 uM for all others). […] Each assay was run with positive and negative controls, and concurrent controls on every plate. The follow-up (secondary) screen tested active chemical-pairs in concentration series, as well as a few additional assays not tested in the primary screen, some selected negative inactives, and several cases re-run in the concentration series for confirmatory purposes.
# [8] = molecular target: human Neuropeptide Receptor Y1 (NPY1), NPY1R (gene 4886) (UniProt P25929); test: NVS_GPCR_hNPY1: NovaScreen (NVS) G Protein-Coupled Receptor Assay for human Neuropeptide Receptor Y1 (NPY1) (AID 2283276)
# Outline: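 Displacement of specific radioligand from NPY1 receptor of SK-N-MC origin, read by filtration and scintillation after 1 h. Compounds first tested at 25 uM in duplicate, then actives in concentration series; signal loss relative to DMSO.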
# [9] = molecular target: Neuropeptide Y receptor type 2 (Homo sapiens) (UniProt P49146); test: NVS_GPCR_hNPY2: NovaScreen (NVS) G Protein-Coupled Receptor Assay for human Neuropeptide Receptor Y2 (NPY2) (AID 2283277)
# Outline: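 Chemicals were first tested in duplicate at 25 uM, then actives in singleton concentration series to 50 uM. Tracer binding to SK-N-MC-derived protein measured cell-free after 1 h via filter scintillation; signal loss relative to DMSO.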
# [10] = molecular target: human Endothelin Receptor Type B (ETB), EDNRB (gene 1910) (UniProt P24530); test: NVS_GPCR_hETB: NovaScreen (NVS) G Protein-Coupled Receptor Assay for human Endothelin Receptor Type B (ETB) (AID 2283267)
# Outline: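 Filter-based scintillation readout of radioligand displacement, 4 h, using membranes from human astrocytoma cells. Actives from a 25 uM duplicate screen were retested in concentration-response (top 50 uM) relative to DMSO baseline.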
# human Neuropeptide Receptor Y1 (NPY1), NPY1R (gene 4886), sequence (P25929 whole entry, looked up): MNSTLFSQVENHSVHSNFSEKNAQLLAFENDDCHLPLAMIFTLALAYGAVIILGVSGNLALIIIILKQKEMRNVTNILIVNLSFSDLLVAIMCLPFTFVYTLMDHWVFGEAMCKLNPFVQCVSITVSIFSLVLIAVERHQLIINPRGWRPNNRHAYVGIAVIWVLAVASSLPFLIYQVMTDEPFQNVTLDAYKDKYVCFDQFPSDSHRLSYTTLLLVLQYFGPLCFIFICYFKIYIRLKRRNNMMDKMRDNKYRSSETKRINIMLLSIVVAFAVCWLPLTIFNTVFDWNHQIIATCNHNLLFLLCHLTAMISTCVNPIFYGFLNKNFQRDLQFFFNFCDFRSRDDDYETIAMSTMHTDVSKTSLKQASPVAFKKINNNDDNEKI
# Muscarinic acetylcholine receptor M3 (Homo sapiens), sequence (P20309 whole entry, looked up): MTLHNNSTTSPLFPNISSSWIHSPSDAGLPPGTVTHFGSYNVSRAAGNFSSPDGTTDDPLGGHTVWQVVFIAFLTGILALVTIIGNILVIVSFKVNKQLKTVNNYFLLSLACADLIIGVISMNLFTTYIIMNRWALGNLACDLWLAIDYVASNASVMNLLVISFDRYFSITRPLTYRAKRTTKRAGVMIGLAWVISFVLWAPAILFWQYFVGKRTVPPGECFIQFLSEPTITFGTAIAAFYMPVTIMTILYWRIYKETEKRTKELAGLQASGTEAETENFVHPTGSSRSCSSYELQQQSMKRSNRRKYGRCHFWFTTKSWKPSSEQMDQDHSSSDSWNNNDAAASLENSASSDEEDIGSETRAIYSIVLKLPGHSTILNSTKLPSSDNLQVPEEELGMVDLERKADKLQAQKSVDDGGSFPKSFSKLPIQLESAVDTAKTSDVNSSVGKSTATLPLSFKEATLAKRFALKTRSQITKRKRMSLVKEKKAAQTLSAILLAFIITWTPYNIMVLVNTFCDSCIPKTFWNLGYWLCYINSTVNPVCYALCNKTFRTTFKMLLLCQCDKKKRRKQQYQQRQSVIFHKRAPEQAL
# Muscarinic acetylcholine receptor M2 (Homo sapiens), sequence (P08172 whole entry, looked up): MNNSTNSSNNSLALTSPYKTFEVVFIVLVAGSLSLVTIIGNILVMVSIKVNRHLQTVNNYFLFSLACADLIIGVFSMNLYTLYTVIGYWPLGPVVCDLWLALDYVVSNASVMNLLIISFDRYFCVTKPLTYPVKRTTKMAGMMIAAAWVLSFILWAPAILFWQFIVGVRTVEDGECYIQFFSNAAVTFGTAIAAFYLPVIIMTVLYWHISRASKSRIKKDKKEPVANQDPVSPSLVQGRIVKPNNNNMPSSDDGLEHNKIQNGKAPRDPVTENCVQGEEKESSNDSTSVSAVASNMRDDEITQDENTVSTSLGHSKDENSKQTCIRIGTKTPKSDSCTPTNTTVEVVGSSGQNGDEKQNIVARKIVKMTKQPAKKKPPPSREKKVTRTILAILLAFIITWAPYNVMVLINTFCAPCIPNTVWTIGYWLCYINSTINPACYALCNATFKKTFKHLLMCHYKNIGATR
# D(1A) dopamine receptor (Homo sapiens), sequence (P21728 whole entry, looked up): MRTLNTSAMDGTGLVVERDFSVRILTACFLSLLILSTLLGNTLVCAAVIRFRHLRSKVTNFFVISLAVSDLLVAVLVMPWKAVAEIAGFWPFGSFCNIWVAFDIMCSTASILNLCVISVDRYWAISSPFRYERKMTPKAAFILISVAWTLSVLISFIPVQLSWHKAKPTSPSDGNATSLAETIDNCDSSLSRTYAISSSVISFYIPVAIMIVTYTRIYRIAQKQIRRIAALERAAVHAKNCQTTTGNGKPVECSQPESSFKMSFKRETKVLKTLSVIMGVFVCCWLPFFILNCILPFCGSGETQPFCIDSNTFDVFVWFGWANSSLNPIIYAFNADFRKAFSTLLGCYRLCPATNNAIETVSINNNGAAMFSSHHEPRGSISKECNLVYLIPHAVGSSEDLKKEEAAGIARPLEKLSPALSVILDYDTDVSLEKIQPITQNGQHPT
# Muscarinic acetylcholine receptor M1 (Homo sapiens), sequence (P11229 whole entry, looked up): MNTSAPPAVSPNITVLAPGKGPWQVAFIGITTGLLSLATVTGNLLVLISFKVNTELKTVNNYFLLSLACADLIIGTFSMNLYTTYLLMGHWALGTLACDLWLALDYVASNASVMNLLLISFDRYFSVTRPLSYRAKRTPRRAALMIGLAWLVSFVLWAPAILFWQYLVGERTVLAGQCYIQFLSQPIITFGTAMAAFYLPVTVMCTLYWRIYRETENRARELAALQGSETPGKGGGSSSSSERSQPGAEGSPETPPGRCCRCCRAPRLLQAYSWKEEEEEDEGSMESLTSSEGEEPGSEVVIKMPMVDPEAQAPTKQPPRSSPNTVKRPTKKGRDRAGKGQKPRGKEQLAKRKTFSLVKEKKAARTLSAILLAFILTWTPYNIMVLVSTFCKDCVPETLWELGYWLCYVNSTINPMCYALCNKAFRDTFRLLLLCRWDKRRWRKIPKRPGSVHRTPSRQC
# human Muscarinic, M4 Receptor, CHRM4 (gene 1132), sequence (P08173 whole entry, looked up): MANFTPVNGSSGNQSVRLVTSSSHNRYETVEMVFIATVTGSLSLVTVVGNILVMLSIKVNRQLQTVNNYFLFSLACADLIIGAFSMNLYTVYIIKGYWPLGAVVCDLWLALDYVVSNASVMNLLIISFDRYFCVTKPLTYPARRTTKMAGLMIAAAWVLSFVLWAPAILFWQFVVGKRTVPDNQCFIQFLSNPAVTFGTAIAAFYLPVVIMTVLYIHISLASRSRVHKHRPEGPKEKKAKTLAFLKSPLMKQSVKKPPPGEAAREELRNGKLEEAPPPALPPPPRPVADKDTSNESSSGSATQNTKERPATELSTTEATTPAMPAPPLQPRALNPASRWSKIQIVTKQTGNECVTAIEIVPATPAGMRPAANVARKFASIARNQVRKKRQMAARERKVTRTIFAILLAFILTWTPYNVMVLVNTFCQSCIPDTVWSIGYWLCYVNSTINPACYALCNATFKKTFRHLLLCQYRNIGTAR
# Neuropeptide Y receptor type 2 (Homo sapiens), sequence (P49146 whole entry, looked up): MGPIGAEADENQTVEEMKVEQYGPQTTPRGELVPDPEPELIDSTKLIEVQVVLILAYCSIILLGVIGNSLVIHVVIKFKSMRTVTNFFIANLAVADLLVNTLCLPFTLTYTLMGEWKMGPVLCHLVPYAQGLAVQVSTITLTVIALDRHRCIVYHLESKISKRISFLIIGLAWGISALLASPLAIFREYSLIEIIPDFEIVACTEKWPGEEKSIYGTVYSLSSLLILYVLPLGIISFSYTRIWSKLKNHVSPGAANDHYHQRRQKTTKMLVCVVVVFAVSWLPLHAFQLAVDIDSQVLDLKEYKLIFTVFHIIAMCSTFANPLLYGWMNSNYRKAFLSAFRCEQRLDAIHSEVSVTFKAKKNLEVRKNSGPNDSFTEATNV
# human Leukotriene B4 Receptor 1 (LTB4-BLT1), LTB4R (gene 1241), sequence (Q15722 whole entry, looked up): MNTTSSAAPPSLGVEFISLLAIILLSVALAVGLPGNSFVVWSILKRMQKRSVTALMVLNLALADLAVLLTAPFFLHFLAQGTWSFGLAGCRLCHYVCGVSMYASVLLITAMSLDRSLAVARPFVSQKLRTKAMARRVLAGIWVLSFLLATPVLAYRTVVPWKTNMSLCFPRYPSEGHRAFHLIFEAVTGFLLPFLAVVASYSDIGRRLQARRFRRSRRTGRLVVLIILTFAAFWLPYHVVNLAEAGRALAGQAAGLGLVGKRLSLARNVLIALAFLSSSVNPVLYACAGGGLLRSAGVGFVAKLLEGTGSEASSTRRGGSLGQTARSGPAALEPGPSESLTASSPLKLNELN
# human Histamine 1 Receptor (H1), HRH1 (gene 3269), sequence (P35367 whole entry, looked up): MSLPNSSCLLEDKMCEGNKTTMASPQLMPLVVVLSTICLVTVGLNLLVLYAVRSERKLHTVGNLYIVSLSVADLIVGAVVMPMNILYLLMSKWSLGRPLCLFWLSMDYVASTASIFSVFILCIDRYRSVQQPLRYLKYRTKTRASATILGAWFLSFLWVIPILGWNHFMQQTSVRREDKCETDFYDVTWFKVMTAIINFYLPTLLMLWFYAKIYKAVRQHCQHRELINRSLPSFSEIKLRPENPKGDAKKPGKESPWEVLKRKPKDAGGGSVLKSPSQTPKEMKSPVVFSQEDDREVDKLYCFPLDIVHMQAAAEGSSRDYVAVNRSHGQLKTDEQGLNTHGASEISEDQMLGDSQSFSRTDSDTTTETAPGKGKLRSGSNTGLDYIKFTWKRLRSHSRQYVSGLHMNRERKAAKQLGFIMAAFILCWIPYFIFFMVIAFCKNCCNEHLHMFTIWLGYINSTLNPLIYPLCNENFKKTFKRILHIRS
# human Endothelin Receptor Type B (ETB), EDNRB (gene 1910), sequence (P24530 whole entry, looked up): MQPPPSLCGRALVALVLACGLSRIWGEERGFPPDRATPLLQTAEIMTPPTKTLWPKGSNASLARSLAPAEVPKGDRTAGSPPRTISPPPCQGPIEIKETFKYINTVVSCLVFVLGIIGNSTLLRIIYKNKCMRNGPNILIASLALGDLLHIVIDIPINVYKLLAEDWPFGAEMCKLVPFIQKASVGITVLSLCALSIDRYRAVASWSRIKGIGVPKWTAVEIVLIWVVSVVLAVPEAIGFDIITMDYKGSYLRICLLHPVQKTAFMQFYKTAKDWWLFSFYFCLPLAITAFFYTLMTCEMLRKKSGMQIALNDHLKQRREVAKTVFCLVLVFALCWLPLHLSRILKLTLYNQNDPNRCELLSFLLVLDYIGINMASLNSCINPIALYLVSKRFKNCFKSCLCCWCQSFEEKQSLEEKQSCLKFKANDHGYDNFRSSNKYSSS
smiles,measurement,setting,value
CCCOCC(=Nc1ccc(Cl)cc1C(F)(F)F)n1ccnc1,AC50,[1],9.19 µM (active)
same,outcome,[2],inactive
CN(C)C(=O)Nc1cccc(C(F)(F)F)c1,outcome,[3],inactive
CCOP(=O)(NC(C)C)Oc1ccc(SC)c(C)c1 (stereo unspecified),outcome,[4],inactive
FC(F)C(F)(F)OCC(Cn1cncn1)c1ccc(Cl)cc1Cl (stereo unspecified),outcome,[5],inactive
COc1cc(OC)nc(Sc2cccc(Cl)c2C(=O)O)n1,outcome,[6],inactive
C#CCC1=C(C)C(OC(=O)C2C(C=C(C)C)C2(C)C)CC1=O (stereo unspecified),AC50,[4],11 µM (active)
same,AC50,[7],7.59 µM (active)
S=C1NCCN1,outcome,[2],inactive
same,outcome,[8],inactive
CC1=NNC(=O)N(/N=C/c2cccnc2)C1,outcome,[5],inactive
Nc1nc(N)nc(NC2CC2)n1,outcome,[9],inactive
CC(C)N(C(=O)SCC(Cl)=C(Cl)Cl)C(C)C,outcome,[5],inactive
N#CSCSC#N,AC50,[8],12.6 µM (active)
Cc1cc(C2CC2)nc(Nc2ccccc2)n1,AC50,[4],10.1 µM (active)
same,AC50,[7],5.41 µM (active)
same,AC50,[2],6.13 µM (active)
same,AC50,[5],6.51 µM (active)
C[Si](Cn1cncn1)(c1ccc(F)cc1)c1ccc(F)cc1,AC50,[7],11.6 µM (active)
same,outcome,[2],inactive
same,AC50,[5],14.4 µM (active)
CN1COCN(Cc2cnc(Cl)s2)C1=N[N+](=O)[O-],outcome,[7],inactive
same,outcome,[9],inactive
COP(=O)(OC)OC(Br)C(Cl)(Cl)Br (stereo unspecified),AC50,[1],11.8 µM (active)
same,AC50,[8],15.5 µM (active)
CC(C1CC1)C(O)(Cn1cncn1)c1ccc(Cl)cc1 (stereo unspecified),AC50,[5],12.1 µM (active)
CCOP(=O)(SC(C)CC)N1CCSC1=O (stereo unspecified),outcome,[3],inactive
CC(C)=CC1C(C(=O)OCN2C(=O)C3=C(CCCC3)C2=O)C1(C)C (stereo unspecified),AC50,[1],6.68 µM (active)
CCOP(=S)(OCC)Oc1ccc([N+](=O)[O-])cc1,AC50,[7],5.42 µM (active)
same,AC50,[5],7.24 µM (active)
COc1cccc(C(=O)NN(C(=O)c2cc(C)cc(C)c2)C(C)(C)C)c1C,AC50,[7],0.429 µM (active)
same,outcome,[2],inactive
CNC(=O)Oc1cccc2c1OC(C)(C)O2,outcome,[10],inactive
CC[C@H](C)[C@H]1O[C@]2(C=C[C@@H]1C)C[C@@H]1C[C@@H](C/C=C(\C)[C@@H](O[C@H]3C[C@H](OC)[C@@H](O[C@H]4C[C@H](OC)[C@@H](NC)[C@H](C)O4)[C@H](C)O3)[C@@H](C)/C=C/C=C3\CO[C@@H]4[C@H](O)C(C)=C[C@@H](C(=O)O1)[C@]34O)O2,AC50,[1],8.1 µM (active)
same,AC50,[4],12.6 µM (active)
same,AC50,[7],10.1 µM (active)
same,AC50,[5],12.9 µM (active)
same,AC50,[8],18.3 µM (active)
COc1ccc(C(=CC(=O)N2CCOCC2)c2ccc(Cl)cc2)cc1OC,outcome,[6],inactive
C[N+]1(C)CCCCC1,outcome,[2],inactive
same,outcome,[9],inactive
